According to ChEMBL document CHEMBL1157539, “Thousands of chemical starting points for antimalarial lead identification” (Nature, 2010):

How the values were obtained:
Assay type in all cases: functional
Plasmodium falciparum [1] = experiment: GSK_TCMDC: Inhibition of Plasmodium falciparum 3D7 in whole red blood cells, using parasite LDH activity as an index of growth. Test compounds present at 2uM
Plasmodium falciparum [2] = experiment: GSK_TCMDC: Inhibition of Plasmodium falciparum Dd2 in whole red blood cells, using parasite LDH activity as an index of growth. Test compounds present at 2uM
HepG2 = experiment: GSK_TCMDC: Percent inhibition of human HepG2 cell line. Test compounds present at 10uM.

| SMILES | Inhibition (Plasmodium falciparum [1]) [%] | Inhibition (Plasmodium falciparum [2]) [%] | Inhibition (HepG2) [%] |
| --- | --- | --- | --- |
| Cc1cc2nc(N=C3NC4(c5ccccn5)NC(=Nc5nc6cc(C)c(C)cc6[nH]5)NC4(c4ccccn4)N3)[nH]c2cc1C.O=C(O)C(F)(F)F (configuration not stated) | 87 | 62 | 3 |
| Cl.N#Cc1ccc(NC(=O)c2ccc(Cc3ccc4c(c3)CCN(C3CCC3)CC4)cn2)cc1 | 91 | 2 | 66 |
| COc1ccc(O)c(C(=O)NCCc2ccc(OC)c(-c3ccc(C(C)(C)C)cc3)c2)c1 | 88 | 91 | 11 |
| O=C(Nc1ccc2c(c1)CCC2)c1ccc(N2CCN(c3ccncc3)CC2)cn1.O=C(O)C(F)(F)F | 99 | 58 | 56 |
| COc1ccc2nccc([C@@H](O)CN3CCC(NC(=O)/C=C/c4ccc5cc(C)[nH]c5c4)CC3)c2c1 | 97 | 93 | 7 |
| CCN(CCO)CCCC(C)Nc1ccnc2cc(Cl)ccc12.O=S(=O)(O)O (configuration not stated) [HYDROXYCHLOROQUINE SULFATE] | 99 | 0 | 3 |
| FC(F)(F)c1cccc(N=C(S)NN=Cc2ccccn2)c1 | 100 | 99 | 29 |
| CNC(=S)NCc1cnc2ccccn12 | 97 | 0 | 0 |
| CCCCN1CCN(CCCCNc2c3ccccc3nc3ccccc23)CC1.Cl | 100 | 5 | 27 |
| COc1ccc2c(c1)Sc1ccccc1C(N1CCN(CCO)CC1)C2.Cl (configuration not stated) | 95 | 4 | 11 |
| Cc1cccc2nc(-c3cccc(-c4ccc(NC(=O)Nc5cccc(C#N)c5)cc4)c3)[nH]c12 | 100 | 91 | 50 |
| Cl.N#Cc1ccc2c(c1)CCN(CCC1CCC(NC(=O)Nc3ccncc3)CC1)C2 (configuration not stated) | 85 | 3 | 6 |
| Cc1cc(C)c(NC(=O)N[C@H]2CCN(CCCCCNC(=O)/C=C/c3ccc(Cl)c(Cl)c3)C2)c(C)c1 | 91 | 3 | 12 |
| CC(C)CNCc1ccc(-c2ccccc2CNC2CCN(Cc3ccccc3)CC2)cc1.O=C(O)C(F)(F)F | 100 | 41 | 28 |
| O=C(/C=C/c1ccc(Cl)c(Cl)c1)N1CCC(CCN2CCC(c3c[nH]c4cc5c(cc34)OCO5)CC2)CC1 | 99 | 65 | 46 |
| CC(=O)Nc1ccc(S(=O)(=O)N2CCN(c3nc(NC4CCCC4)c4ccccc4n3)CC2)cc1 | 88 | 2 | 7 |
| O=C(NC1CCN(c2ccnc3cc(Cl)ccc23)C1)c1ccccc1F.O=C(O)C(F)(F)F (configuration not stated) | 100 | 71 | 8 |
| CC(C(=O)N1CCCC1)N1CCN(S(=O)(=O)c2ccc(C(C)(C)C)cc2)CC1 (configuration not stated) | 98 | 86 | 4 |
| O=C(NC1CCN(Cc2ccccc2)C1)c1ccc(Nc2ccc(Br)cc2)nc1.O=C(O)C(F)(F)F (configuration not stated) | 94 | 21 | 19 |
| Cc1c(NCCCNCc2cc(Cl)cc(Cl)c2Cl)[nH]c2ccccc2c1=O.Cl | 100 | 86 | 35 |
| Br.CCCOc1ccc(OCCCON2C(=N)N=C(N)NC2(C)C)cc1 | 96 | 94 | 59 |
| CCc1ccc(-c2cnc(N)c3cc(-c4ccnc(N)n4)ccc23)cc1 | 92 | 70 | 37 |
| CC1(C)CCCC(=Cc2ccc(Br)cc2)C1(O)Cn1ccnc1 (configuration not stated) | 99 | 69 | 7 |
| c1ccc(Oc2ccc(Nc3ccnc4cc(-c5ccc(CN6CCCCC6)o5)ccc34)cc2)nc1 | 100 | 100 | 18 |
| Cc1cccc2nc(-c3ccc(-c4ccc(CN5CCC(CO)CC5)cc4)s3)[nH]c12.O=C(O)C(F)(F)F | 100 | 82 | 15 |
| COc1ccc(NC(=O)[C@H](Cc2ccccc2)Nc2cc(C)nc(Nc3ccccc3)n2)cc1.O=C(O)C(F)(F)F | 100 | 92 | 0 |
| CN1CCC(C(=O)Nc2cccc(-c3ccc(-c4nc5cc(C(F)(F)F)ccc5[nH]4)cc3)c2)CC1 | 100 | 99 | 38 |
| CCOc1ccccc1CON1C(N)=NC(N)=NC1(C)C | 90 | 1 | 66 |
| Cc1ccccc1C1CCN(C2CCC(NC(=O)/C=C/c3cccc(F)c3)CC2)CC1 (configuration not stated) | 84 | 38 | 46 |
